“And” between values parts separate entries of the source, which are not always exact repeats. Equal entries are not always repeated. Results filed as inconclusive are left out. A call without a number means that no potency is given here. More than one record can exist for a structure, and the calls need not agree. The source made the active and inactive calls. Unless noted, the call rests on the fitted dose curve; in most records, active means well fitted curve in the direction sought with a large enough effect in the repeat runs; inconclusive means weak or mixed curves; inactive means no such curve, though single readings can be large; an effect the other way counts as inactive or inconclusive.
What was measured:
[1] = qHTS assay to identify small molecule agonists of the peroxisome proliferator-activated receptor delta (PPARd) signaling pathway - cell viability counter screen (AID 743211); further: nearly all actives have a fitted effect of over 55% in size
Summary of the method: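 Tox21 library compounds, delivered in DMSO, were incubated 17 h with PPARd-bla HEK293H cells; cytotoxicity was taken from CellTiter-Glo luminescence read 30 min after reagent addition.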

[2] = biological target: Peroxisome proliferator-activated receptor delta (Homo sapiens) (UniProt Q03181); assay: qHTS assay to identify small molecule agonists of the peroxisome proliferator-activated receptor delta (PPARd) signaling pathway (AID 743212; calls by dose curve)
Summary of the method: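 Read-out: beta-lactamase FRET fluorescence after 2 h room-temperature incubation with LiveBLAzer B/G substrate. Cells were HEK293H carrying a UAS-bla reporter for PPARd, treated at 37 C with DMSO-dissolved compounds.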

[3] = qHTS assay to identify small molecule antagonists of the peroxisome proliferator-activated receptor delta (PPARd) signaling pathway - cell viability counter screen (AID 743213); further: nearly all actives have a fitted effect of over 50% in size
Summary of the method: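 HEK293H PPARd UAS-bla cells, 5 h pre-incubation, compound + L165041 300 nM final, 17 h 37 C; B/G FRET substrate 2 h RT; then CellTiter-Glo 30 min RT, luminescence.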

[4] = biological target: Peroxisome proliferator-activated receptor delta (Homo sapiens) (UniProt Q03181); assay: qHTS assay to identify small molecule antagonists of the peroxisome proliferator-activated receptor delta (PPARd) signaling pathway (AID 743215; active means well fitted inhibition curve with a large enough effect in the signal ratio in the repeat runs, not every such curve was filed as active; the % refers to the signal ratio;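 further: cells stimulated with agonist L165041 at 300 nM final during compound exposure; series mostly up to about 62 µM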)
Summary of the method: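 Cells: HEK293H with a UAS-driven beta-lactamase reporter responsive to PPARd. Compounds were co-added with L165041 (300 nM, final) and incubated 17 h at 37 C before a 2 h room-temperature FRET substrate step and fluorescence reading.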

[5] = qHTS assay to identify small molecule agonists of the farnesoid-X-receptor (FXR) signaling pathway - cell viability counter screen (AID 743218); further: nearly all actives have a fitted effect of over 45% in size
Summary of the method: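 Cells were seeded, left 5 h at 37 C and 5% CO2, then dosed with compound in DMSO for 16 h. After the beta-lactamase FRET read, CellTiter-Glo was added and luminescence measured 30 min later.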

[6] = qHTS assay to identify small molecule antagonists of the farnesoid-X-receptor (FXR) signaling pathway - cell viability counter screen (AID 743221; active means well fitted cell-killing curve with a large enough effect in the repeat runs, not every such curve was filed as active; further: nearly all actives have a fitted effect of over 50% in size)
Summary of the method: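 Cytotoxicity is taken from ATP luminescence (CellTiter-Glo, 30 min, room temperature) in FXR-bla HEK 293T cells previously incubated 16 h at 37 C with compound and chenodeoxycholic acid at 50 uM final.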

[7] = biological target: Vitamin D3 receptor (Homo sapiens) (UniProt P11473); assay: qHTS assay to identify small molecule agonists of the vitamin D receptor (VDR) signaling pathway (AID 743222; calls by dose curve)
Summary of the method: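 Cells carrying a VDR-driven beta-lactamase reporter are seeded at 2,000 per well and rested 4 h. Compounds in DMSO are added for 16 h at 37C, and FRET substrate fluorescence is measured after 2 h at room temperature.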

[8] = biological target: Vitamin D3 receptor (Homo sapiens) (UniProt P11473); assay: qHTS assay to identify small molecule antagonists of the vitamin D receptor (VDR) signaling pathway (AID 743223; active means well fitted inhibition curve with a large enough effect in the signal ratio in the repeat runs, not every such curve was filed as active; the % refers to the signal ratio)
Summary of the method: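 Quantitative HTS in VDR-bla reporter cells stimulated with 1alpha,25-dihydroxyvitamin D3, 3 nM final. Compound exposure 16 h, 37C, 5% CO2. Read-out: beta-lactamase FRET substrate fluorescence, 2 h RT.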

[9] = qHTS assay to identify small molecule agonists of the vitamin D receptor (VDR) signaling pathway - cell viability counter screen (AID 743224); further: series mostly up to about 63 µM; nearly all actives have a fitted effect of over 50% in size
Summary of the method: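 Cells: VDR-bla, 2,000/well, settled 4 h. Treatment: compounds in DMSO, 16 h, 37C/5% CO2. Readout: CellTiter-Glo luminescence after 30 min RT.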

[10] = qHTS assay to identify small molecule antagonists of the vitamin D receptor (VDR) signaling pathway - cell viability counter screen (AID 743225); further: nearly all actives have a fitted effect of over 50% in size
Summary of the method: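 Same-well multiplex: following 16 h treatment of HEK 293T cells carrying a UAS-driven beta-lactamase reporter with compound and agonist (3 nM final), and a 2 h FRET substrate step, CellTiter-Glo was added and luminescence read after 30 min.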

[11] = qHTS assay to identify small molecule agonists of the NFkB signaling pathway - cell viability counter screen (AID 1159515; calls by dose curve; further: series mostly up to about 61 µM; nearly all actives have a fitted effect of over 55% in size)
Summary of the method: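 Cells are seeded (2,000 NFkB-bla ME-180 per well), rested overnight, and dosed with DMSO-dissolved compounds for 5 hr at 37 C. Viability is then read by CellTiter-Glo luminescence after 30 min at room temperature.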

[12] = qHTS assay to identify small molecule agonists of the endoplasmic reticulum stress response signaling pathway (AID 1159516; active means well fitted activation curve with a large enough effect in the signal ratio in the repeat runs, not every such curve was filed as active; the % refers to the signal ratio)
Summary of the method: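 Cells are seeded at 1,500 per well and incubated overnight. Compounds in DMSO are added for 5 hr at 37 C, then beta-lactamase FRET substrate for 2 hr at room temperature, and fluorescence at 460 and 530 nm is measured.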

[13] = qHTS assay to identify small molecule agonists of the endoplasmic reticulum stress response signaling pathway - cell viability counter screen (AID 1159517; calls by dose curve)
Summary of the method: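 Steps: seed 1,500 ESRE-bla HeLa cells per well; incubate overnight at 37 C, 5% CO2; add compounds in DMSO for 5 hr; run FRET substrate 2 hr RT; add CellTiter-Glo, wait 30 min, read luminescence.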

[14] = qHTS assay to identify small molecule antagonists of the retinoid-related orphan receptor gamma (ROR-gamma) signaling pathway - cell viability counter screen (AID 1159520); further: nearly all actives have a fitted effect of over 50% in size
Summary of the method: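 Tet-on ROR gamma CHO cells were given compounds for 2 hr, then doxycycline hyclate at 1 uM final, and incubated 16 hr at 37 C. Viability was measured as ATP content by CellTiter-Glo luminescence.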

[15] = biological target: Nuclear receptor ROR-gamma (Homo sapiens) (UniProt P51449); assay: qHTS assay to identify small molecule antagonists of the retinoid-related orphan receptor gamma (ROR-gamma) signaling pathway (AID 1159521; further: nearly all actives have a fitted effect of over 50% in size; further: potency means the concentration at half of the fitted maximal effect)
Summary of the method: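 Inducible-expression reporter assay: doxycycline (1 uM final) switched on RORγ in CHO cells bearing a ROR response element-luciferase construct, with test compounds present from 2 h beforehand. Decreased luminescence after 16 h defined antagonist activity.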

[16] = qHTS assay to identify small molecule agonists of the AP-1 signaling pathway - cell viability counter screen (AID 1159525; calls by dose curve; further: nearly all actives have a fitted effect of over 55% in size)
Summary of the method: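 Same-well cytotoxicity counter screen of the Tox21 10K library in ME-180 cells. The readout is ATP-dependent luminescence after 5 h compound treatment. Data are normalised to DMSO and tetra n-octyl ammonium bromide controls.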

[17] = qHTS assay to identify small molecule agonists of the AP-1 signaling pathway (AID 1159526; calls by dose curve)
[18] = biological target: Retinoic acid receptor RXR-alpha (Homo sapiens) (UniProt P19793); assay: qHTS assay to identify small molecule agonists of the RXR signaling pathway (AID 1159527; calls by dose curve; further: nearly all actives have a fitted effect of over 35% in size)
Summary of the method: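 Compounds in DMSO were added to RXR-alpha-UAS-bla HEK 293T cells kept in 2% charcoal-stripped serum, and incubated 16 hr at 37 C with 5% CO2. Reporter signal came from a 2 hr B/G FRET substrate step.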

[19] = qHTS assay to identify small molecule agonists of the RXR signaling pathway - cell viability counter screen (AID 1159529)
Summary of the method: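 Counter screen: CellTiter-Glo luminescence. Cells: RXR-alpha-UAS-bla HEK 293T. Medium: 2% charcoal-stripped FBS. Treatment: 16 h, 37 C. Reagent incubation: 30 min, RT.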

[20] = biological target: Bile acid receptor (Homo sapiens) (UniProt Q96RI1); assay: qHTS assay to identify small molecule antagonists of the farnesoid-X-receptor (FXR) signaling pathway (AID 743217; active means well fitted inhibition curve with a large enough effect in the signal ratio in the repeat runs, not every such curve was filed as active; the % refers to the signal ratio)
Summary of the method: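 Cells carrying a UAS-driven beta-lactamase reporter (GeneBLAzer FXR-UAS-bla HEK 293T) were plated and rested 5 h at 37 °C. Compounds in DMSO were added alongside chenodeoxycholic acid agonist at 50 uM final and left 16 h at 37 °C before FRET substrate readout.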

Chain of Retinoic acid receptor RXR-alpha (Homo sapiens) (P19793 whole entry, looked up): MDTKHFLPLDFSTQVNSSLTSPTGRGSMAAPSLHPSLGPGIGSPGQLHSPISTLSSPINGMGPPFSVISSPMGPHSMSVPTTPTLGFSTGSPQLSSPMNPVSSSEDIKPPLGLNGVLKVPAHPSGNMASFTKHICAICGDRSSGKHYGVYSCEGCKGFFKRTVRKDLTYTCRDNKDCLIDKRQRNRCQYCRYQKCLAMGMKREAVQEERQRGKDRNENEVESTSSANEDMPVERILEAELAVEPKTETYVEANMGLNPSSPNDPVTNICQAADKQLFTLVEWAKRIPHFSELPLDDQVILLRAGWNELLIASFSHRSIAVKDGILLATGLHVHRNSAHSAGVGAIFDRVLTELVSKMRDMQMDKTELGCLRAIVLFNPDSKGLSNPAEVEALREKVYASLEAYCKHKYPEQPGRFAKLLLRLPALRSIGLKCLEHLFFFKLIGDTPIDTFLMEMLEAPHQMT
Chain of Peroxisome proliferator-activated receptor delta (Homo sapiens) (Q03181 whole entry, looked up): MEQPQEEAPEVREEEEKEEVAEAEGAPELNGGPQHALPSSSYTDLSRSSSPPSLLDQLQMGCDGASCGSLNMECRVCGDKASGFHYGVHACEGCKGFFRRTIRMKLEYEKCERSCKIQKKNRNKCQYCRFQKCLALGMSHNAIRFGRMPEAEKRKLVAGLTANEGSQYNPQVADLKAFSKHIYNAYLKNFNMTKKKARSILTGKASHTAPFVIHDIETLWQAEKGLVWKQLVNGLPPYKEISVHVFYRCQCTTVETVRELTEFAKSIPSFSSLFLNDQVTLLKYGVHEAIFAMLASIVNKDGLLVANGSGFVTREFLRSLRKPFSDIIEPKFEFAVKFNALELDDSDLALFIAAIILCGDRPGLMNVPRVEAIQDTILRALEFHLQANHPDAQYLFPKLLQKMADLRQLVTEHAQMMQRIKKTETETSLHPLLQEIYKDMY
Chain of Vitamin D3 receptor (Homo sapiens) (P11473 whole entry, looked up): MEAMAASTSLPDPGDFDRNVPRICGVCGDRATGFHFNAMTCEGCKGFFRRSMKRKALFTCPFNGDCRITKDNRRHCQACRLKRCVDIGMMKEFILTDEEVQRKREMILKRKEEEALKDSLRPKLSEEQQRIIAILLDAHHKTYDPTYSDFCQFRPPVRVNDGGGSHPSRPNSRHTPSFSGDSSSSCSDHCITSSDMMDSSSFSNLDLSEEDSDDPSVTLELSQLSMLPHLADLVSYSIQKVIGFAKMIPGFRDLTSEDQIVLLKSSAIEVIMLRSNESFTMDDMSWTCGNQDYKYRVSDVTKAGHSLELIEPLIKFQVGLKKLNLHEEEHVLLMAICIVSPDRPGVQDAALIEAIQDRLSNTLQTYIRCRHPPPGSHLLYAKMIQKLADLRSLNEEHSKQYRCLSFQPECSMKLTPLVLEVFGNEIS
Chain of Bile acid receptor (Homo sapiens) (Q96RI1 whole entry, looked up): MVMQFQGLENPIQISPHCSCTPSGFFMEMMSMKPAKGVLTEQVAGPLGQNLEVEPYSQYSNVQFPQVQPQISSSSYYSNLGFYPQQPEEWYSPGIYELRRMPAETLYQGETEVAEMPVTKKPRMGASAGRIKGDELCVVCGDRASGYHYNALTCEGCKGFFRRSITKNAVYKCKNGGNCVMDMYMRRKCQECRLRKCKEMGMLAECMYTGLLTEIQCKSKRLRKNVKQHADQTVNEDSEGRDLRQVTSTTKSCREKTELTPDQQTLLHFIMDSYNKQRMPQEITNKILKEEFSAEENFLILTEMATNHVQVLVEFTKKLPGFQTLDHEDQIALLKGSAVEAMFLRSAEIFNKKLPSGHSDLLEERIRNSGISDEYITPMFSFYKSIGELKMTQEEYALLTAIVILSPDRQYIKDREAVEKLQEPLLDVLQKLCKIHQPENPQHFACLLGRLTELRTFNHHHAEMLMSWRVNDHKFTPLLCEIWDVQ

SMILES	Potency [1]	Potency [2]	Potency [3]	Potency [4]	Potency [5]	Potency [6]	outcome [7]	Potency [8]	Potency [9]	Potency [10]	Potency [11]	Potency [12]	Potency [13]	Potency [14]	Potency [15]	Potency [16]	outcome [17]	Potency [18]	Potency [19]	Potency [20]
OC1CCCCC1	inactive	inactive	inactive	inactive	inactive	inactive	inactive	inactive	inactive	inactive	inactive	inactive	inactive	inactive	inactive	inactive	inactive	inactive	inactive	
Cc1ccc(Cl)cc1	inactive	inactive	inactive	inactive	inactive	inactive	inactive	inactive	inactive	inactive	inactive	inactive	inactive	inactive	inactive	inactive	inactive	inactive	inactive	inactive
Cc1ncc(CO)c(CO)c1O	inactive	inactive	inactive	inactive	inactive	inactive	inactive	inactive	inactive	inactive	inactive	inactive	inactive	inactive	inactive	inactive	inactive	inactive	inactive	inactive
CCCCCNCCCCC	inactive	inactive	inactive	inactive	inactive	inactive	inactive	inactive	inactive	inactive	inactive	inactive	inactive	inactive	inactive	inactive	inactive	inactive	inactive	
CC(O)CNCC(C)O (stereo unspecified)	inactive	inactive	inactive	inactive	inactive	inactive	inactive	inactive	inactive	inactive	inactive	inactive	inactive	inactive	inactive	inactive	inactive	inactive	inactive	
COC(=O)/C=C\C(=O)OC	inactive	inactive	inactive	inactive	inactive	inactive	inactive	inactive	inactive	inactive	inactive	inactive	inactive	inactive	inactive	inactive	inactive	inactive	inactive	
N#CCC(=O)O	inactive	inactive	inactive	inactive	inactive	inactive	inactive	inactive	inactive	inactive	inactive	inactive	inactive	inactive	inactive	inactive	inactive	inactive	inactive	
NC(N)=S	inactive		inactive		inactive	inactive	inactive	inactive	inactive	inactive	inactive	inactive	inactive	inactive	inactive	inactive	inactive	inactive	inactive	inactive
CCCCCCCCCCCCCC(=O)O	inactive		inactive		inactive	inactive	inactive	inactive	inactive	inactive	inactive	inactive	inactive	inactive	inactive	inactive	inactive	inactive	inactive	inactive
CCN(CC)CCNC(=O)c1ccc(N)cc1	inactive		inactive		inactive	inactive					inactive	inactive	inactive	inactive	inactive	inactive	inactive	inactive	inactive	
CC/C(C)=N/O	inactive		inactive		inactive	inactive	inactive	inactive	inactive	inactive	inactive	inactive	inactive	inactive	inactive	inactive	inactive	inactive	inactive	
CC(=O)Nc1ccc(CC(=O)O)cc1	inactive		inactive		inactive	inactive			inactive	inactive	inactive	inactive	inactive	inactive	inactive	inactive	inactive	inactive	inactive	
O=c1c(O)c(-c2ccc(O)c(O)c2)oc2cc(O)cc(O)c12	inactive		inactive		inactive	inactive	inactive	inactive	inactive	inactive	inactive	inactive	inactive	inactive	inactive and 43.6 µM (active) and 54.5 µM (active)	inactive	inactive	inactive	inactive	
Brc1ccc(Oc2ccc(Br)cc2)cc1	inactive	inactive	inactive	inactive	inactive	inactive	inactive	inactive	inactive	inactive	inactive	inactive	inactive	inactive	inactive	inactive	inactive		inactive	
O=C(c1ccccc1)c1ccc(O)c(O)c1O	inactive	inactive	inactive		inactive	inactive	inactive	inactive	inactive	inactive	inactive	inactive	inactive	inactive	inactive	inactive	inactive	inactive	inactive	
CC(C)(C)NC[C@H](O)COc1nsnc1N1CCOCC1	inactive		inactive		inactive	inactive	inactive	inactive	inactive	inactive	inactive	inactive	inactive	inactive	inactive	inactive	inactive	inactive	inactive	

From PubChem BioAssay (Tox21)
